# Measured values published in PubChem BioAssay (Tox21).
# Where “and” joins values, the source holds several entries; their conditions need not be identical. Equal values may be shown once. Results filed as inconclusive are left out. Entries that show only a call come without a potency. Calls of active or inactive are those of the source. Calls follow the shape of the dose curve; as a rule, active = well fitted cell-killing curve with a large enough effect in the repeat runs; inconclusive = weak or mixed curves, or effect the other way; inactive = flat fitted curve, though single readings scatter.
# Test: qHTS assay to identify small molecule antagonists of the retinoid acid receptor (RAR) signaling pathway - cell viability counter screen (AID 1159551); also: nearly all actives have a fitted effect of over 35% in size
# Details: C3RL4 cells viability, ATP luminescence (CellTiter-Glo), 6 h; series mostly up to 92.4 µM
# Description: U.S. Tox21 Program National Center for Advancing Translational Sciences [NCATS] NIH Chemical Genomics Center [NCGC] U.S. Environmental Protection Agency [EPA] National Institutes of Environmental Health Sciences [NIEHS] National Toxicology Program [NTP] U.S. Food and Drug Administration [FDA] Tox21 Assay Overview: All-trans Retinoic acid (atRA) is the potent natural metabolite of retinol and plays an important role in normal embryonic development and maintenance of cellular phenotype in adult animals. atRA is the activating ligand for the retinoic acid receptors (RARs) which form heterodimers with retinoid X receptors (RXRs) on the retinoic acid response element (RARE). Through activation of the RAR/RXRs nuclear receptors, atRA regulates the transcription of a large number of protein-coding genes and regulatory RNAs. Intracellular levels of atRA are controlled by the retinol signaling pathway (RSP) that regulates the biosynthesis and catabolism of atRA to maintain physiological levels. Chemicals that interfere with the RSP can cause abnormal intracellular levels of atRA and therefore are potential developmental toxicants. To assess compounds for the potential adverse effect on embryonic development through interfering with retinol signaling, a cell-based RARE luciferase reporter gene assay was used. C3RL4 cell line (OARSA/CFSAN/FDA, Laurel, MD) was used to screen Tox21 10K compound library for identifying inhibitors of the RSP. Also cytotoxicity was assessed by determining the viability of cells based on the quantitation of ATP.
# Tox21 Assay Protocol Summary: C3RL4 cells were seeded at 1,000/well in 4 uL of assay medium into white solid 1,536-well tissue culture plates (Greiner Bio-One North America Inc. Monroe, NC) using a Multidrop Combi (Thermo Scientific, Waltham, MA) dispenser. After incubation at 37 C and 5% CO2 for an overnight, 23 nL of compounds dissolved in DMSO, positive control or DMSO only were transferred by a Pintool station (Kalypsys, San Diego, CA). One ul of 1 uM (final concentration) of Retinol was added right after the compound addition by using a Flying Reagent Dispenser (FRD) (Aurora Discovery, San Diego, CA). After 6 hr incubation at 37 C and 5% CO2, 5 uL of CellTiter-Glo reagent (Promega Corporation, Madison, WI) was added to each assay plate using an FRD. Luminescence was quantified on a ViewLux plate reader (PerkinElmer, Waltham, MA) after 30 min incubation at room temperature.
# Potency is read from the fitted curve at half-maximal effect.
row,Compound,Potency
1,COc1ccc2c3c1O[C@H]1[C@H](O)CC[C@H]4[C@@H](C2)N(C)CC[C@@]341,inactive
2,CCCCCON=O,inactive
3,CCCCn1cc[n+](C)c1.[Cl][Fe-]([Cl])([Cl])[Cl],inactive
4,CCC[CH2][Sn]([CH2]CCC)([CH2]CCC)[CH2]CCC,43.3 µM (active)
5,Oc1ccc2[nH]cc(CCCCN3CC=C(c4ccccc4)CC3)c2c1,inactive
6,CC(C)=CC1C(C(=O)OC(C#N)c2cccc(Oc3ccccc3)c2)C1(C)C (stereo not given),inactive
7,CC(=O)[O-].CC(=O)[O-].O.O.[Zn+2],inactive
8,COCCC#N,inactive
9,O=NN(CCO)CCO,inactive
10,O=P(Cl)(Cl)Cl,inactive
11,O=C(CCCCl)c1ccc(F)cc1,inactive
12,S=C=NCCc1ccccc1,inactive
13,[Cl-].[Cl-].[Cl-].[Yb+3],inactive
14,[Cl][Hg][c]1ccccc1,17.2 µM (active)
15,Nc1cc(Cl)ccc1Cl,inactive
16,COc1ccc(Cc2nccc3cc(OC)c(OC)cc23)cc1OC,inactive
17,Cc1ccc(C)c2ccccc12,inactive
18,C#CCO,inactive
19,c1cc[n+]2c(c1)-c1cccc[n+]1CC2,inactive
20,O=c1[nH]c(Cl)c(Cl)cc1Cl,inactive

row,Compound,Potency
1,C=CC(=C)C,inactive
2,[C-]1=CC=CC1.[Cl][Zr+2][Cl].c1cc[cH-]c1,inactive
3,O=C(N[C@@H]1N=C(c2ccccc2F)c2cccc3c2N(CC3)C1=O)c1cc2ccccc2[nH]1,inactive
4,c1ccc2c(c1)cc1ccc3cccc4ccc2c1c34,inactive
5,CCC(C)Br (stereo not given),inactive
6,CCCCn1cc[n+](C)c1 (tested in a mixture with another compound),inactive
7,CNN,inactive
8,COC(=O)c1ccccc1S(=O)(=O)NC(=O)Nc1nc(C)nc(OC)n1,inactive
9,O=C1C[C@@H]2OCC=C3CN4CC[C@]56c7ccccc7N1[C@H]5[C@H]2[C@H]3C[C@H]46,inactive
10,CC[C@H](C)[C@H]1O[C@]2(C=C[C@@H]1C)C[C@@H]1C[C@@H](C/C=C(\C)[C@@H](O[C@H]3C[C@H](OC)[C@@H](O[C@H]4C[C@H](OC)[C@@H](NC)[C@H](C)O4)[C@H](C)O3)[C@@H](C)/C=C/C=C3\CO[C@@H]4[C@H](O)C(C)=C[C@@H](C(=O)O1)[C@]34O)O2,13.7 µM (active)
11,C=Cc1cccc(CCl)c1,inactive
12,O=Cc1ccccc1,inactive
13,N#Cc1ccc(N(CC(N)=O)CC(F)(F)F)cc1C(F)(F)F,inactive
14,CC(C)C(Nc1ccc(C(F)(F)F)cc1Cl)C(=O)OC(C#N)c1cccc(Oc2ccccc2)c1 (stereo not given),inactive
15,Nc1nc(N)nc(Cl)n1,inactive
16,[O]=[Cr](=[O])([OH])[O][Cr](=[O])(=[O])[OH],17.4 µM (active) and 27.3 µM (active)
17,FC(F)C(F)(F)OCC(Cn1cncn1)c1ccc(Cl)cc1Cl (stereo not given),inactive
18,CC(Cc1ccc2c(c1)OCO2)NO (stereo not given),inactive
19,CC1CCCC1,inactive
20,CC(Cc1ccc(OCC(=O)O)cc1)NCC(O)c1csc(C(F)(F)F)n1 (stereo not given),inactive
